# Bioassay records from PubChem.
# Tau fluor cs = Counterscreen qHTS for Inhibitors of Tau Fibril Formation, Fluorescence Polarization; tau K18 P301L Alexa594 fluorescence, heparin fibrillization; Potency, µM (series often up to 57.7 µM), for inactives: top-dose activity change, negative = decrease; 280,000 tested, 0.93% active; AID 1463, 2008; note: potency is the fitted concentration of half-maximal effect; nearly all actives have a fitted effect of over 55% in size
#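 Human tau K18 P301L (15 uM unlabeled, 0.24 uM Alexa 594-labeled) in 100 mM sodium acetate pH 7 with 20 uM heparin, 6 hr at 37 C. ThT 30 uM added, 1 hr ambient; Alexa 594 FP and total fluorescence read at 555/632 nm.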
# Sfp inh = qHTS Assay for Inhibitors of Bacillus subtilis Sfp phosphopantetheinyl transferase (PPTase) | AID 1490, 2009 | 4'-phosphopantetheinyl transferase ffp (Bacillus subtilis), Q9F4F7 | 310,000 tested, 3.5% active | Potency, µM, for inactives: largest response in the series, negative = inhibition, hits mostly inhibitors | Biochemical Sfp PPTase activity, qHTS;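 note: the enzyme is Sfp with the accession as filed and its product quenches rhodamine fluorescence; potency is the fitted concentration of half-maximal effect; 0% = enzyme reaction without inhibitor and -100% = no enzyme wells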
#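 Buffer: 50 mM Hepes-Na pH 7.6, 10 mM MgCl2, 0.01% Nonidet P-40, 0.01% BSA. Enzyme 15 nM, pre-exposed to compound 15 min; substrates then added and fluorescence change tracked over 30 min.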
# Tau fibril FP = qHTS for Inhibitors of Tau Fibril Formation, Fluorescence Polarization; K18 P301L tau heparin fibrillization, Alexa594 FP, 6 h; Potency, µM (titrated, usually from 57.7 µM), without a hit: top-dose activity, negative = inhibition, most hits filed as inhibitors; AID 1468, 2008; Microtubule-associated protein tau (Homo sapiens), P10636; 280,000 tested, 0.39% active; note: potency is the fitted concentration of half-maximal effect; nearly all actives have a fitted effect of over 55% in size
# Target sequence (P10636 561-689 P618L limits assumed): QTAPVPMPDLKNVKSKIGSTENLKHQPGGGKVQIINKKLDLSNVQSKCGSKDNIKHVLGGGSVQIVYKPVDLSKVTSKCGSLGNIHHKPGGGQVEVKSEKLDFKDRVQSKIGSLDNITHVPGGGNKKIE
#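 FP of Alexa 594-tau after heparin (20 uM) induction. Substrate: human K18 P301L, 15 uM unlabeled, 0.24 uM labeled. Buffer 100 mM sodium acetate pH 7. 6 hr, 37 C.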
# FBPA coupling cs = qHTS Assay for Inhibitors of Fructose-1,6-bisphosphate Aldolase from Giardia Lamblia: Coupling assay counterscreen. 290,000 tested, 0.67% active. coupling enzyme system counterscreen, AmpLite Red fluorescence. activity change, negative = inhibition, % at 58.2 µM, hits read low; in the data active = activity change below about -30%
#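 Coupling enzymes only (glyceraldehyde-3-phosphate) + compound, at 57.5 uM final, 10 min RT; add substrate/coupling/AmpLite Red mix, 20 min RT; fluorescence ex 525/em 598 nm. Actives flag coupling-system interference.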
# Tau ThT inhib = qHTS for Inhibitors of Tau Fibril Formation, Thioflavin T Binding; recombinant tau K18 P301L (four-repeat tau fragment), heparin-induced fibrillization, ThT fluorescence; Potency, µM (series often up to 57.4 µM), for inactives: top-dose activity, negative = inhibition, most hits filed as inhibitors; 270,000 tested, 2.1% active; note: potency is the fitted concentration of half-maximal effect; nearly all actives have a fitted effect of over 55% in size
#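 Recombinant human tau K18 fragment […] carrying P301L, 15 uM unlabeled plus 0.24 uM Alexa 594-labeled, was fibrillized with 20 uM heparin in 100 mM sodium acetate pH 7 for 6 hr at 37 C; 30 uM ThT fluorescence read after 1 hr.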
# * marks the source's active call; other numbers are inactive results; ? = inconclusive; / = not tested or not shown; [ ] = another dose, or the depositor's remark. Hits are enriched below; roughly 5.2% of the tested compounds scored in any of these assays. Unless noted, calls come from the whole dose curve; as a rule, active = well fitted curve in the direction sought with a large enough effect; inconclusive = small, poorly fitted or top-dose-only effect, or another doubt; inactive = no such curve, though single readings can be large; an effect the other way counts as inactive or inconclusive. Unless noted, % is set by controls: 0 for no effect and ±100 for the full control effect.
SMILES,Tau fluor cs,Sfp inh,Tau fibril FP,FBPA coupling cs,Tau ThT inhib
CCCCc1ccc(C(=O)Nc2ccc3nc(N4CCN(CC)CC4)cc(C)c3c2)cc1,?,/,-11.1%,/,?
COc1cc(/C=C/C(=O)OCC(=O)Nc2ccc(C)c(S(=O)(=O)N3CCCCC3)c2)ccc1O,14.1µM*[quencher],13.4%,-3.4%,-0.6,-8.3%
N#Cc1ccccc1Cn1c(=O)n(CCCC(=O)NCc2ccccc2Cl)c(=O)c2ccccc21,-2.6%,/,-1.1%,/,0.8%
CCC(=O)N1c2ccccc2CC1C(=O)NCCN1CCN(c2cc(Cl)ccc2C)CC1 (stereo not drawn),-9.3%,/,7.7%,/,-16.2%
CC(=O)OCCCNc1cc(SCc2ccco2)c2nonc2c1[N+](=O)[O-],7.08µM*[quencher],25.1µM*,?,-2.6,7.94µM*
Cc1ccc(N(C)C(=O)C2CCN(S(=O)(=O)c3c(C)noc3/C=C/c3c(C)cc(C)cc3C)CC2)cc1,-7.2%,/,1.0%,/,-11.4%
Cc1nc(-c2cccc(S(=O)(=O)N3CCOCC3)c2)cs1,-18.1%,39.8µM*,-19.8%,2.4,?
COc1cc(NC(=O)Cn2c(=O)ccc3cc(S(=O)(=O)N4CCCC4)ccc32)cc(OC)c1,?,/,?,/,-7.0%
Cc1nc2ccc(S(=O)(=O)N(CC(=O)Nc3cccc(Cl)c3)Cc3ccccc3)cc2s1,?,/,?,/,-4.4%
CCN1CCN(CCNC(=O)c2ccc3c(c2)N(Cc2ccc(F)cc2)C(=O)/C(=C/c2ccccc2)S3)CC1,?,50.1µM*,?,-4.5,?
Cc1ccsc1/C=N/Nc1nc2ccccc2[nH]1,?,0.0%,0.6%,-2.8,?
CC[C@H](C)C(=O)O[C@H]1C[C@@H](C)C=C2C=C[C@H](C)[C@H](CC[C@@H]3C[C@@H](O)CC(=O)O3)[C@H]21,-6.0%,7.9%,-7.6%,-46.6*,?
O=C(O)CC1S/C(=N/N=C/c2ccc(-c3ccc(Cl)c([N+](=O)[O-])c3)o2)NC1=O (stereo not drawn),-17.6%,-17.7%,0.0%,9.6,7.08µM*
O=C1CC(c2cccc(F)c2)c2c(c3ccccc3[nH]c2=O)O1 (stereo not drawn),-5.5%,6.31µM*,-3.9%,11.3,-8.0%
O=C(CN1C(=O)COc2ccc(S(=O)(=O)N3CCCCCC3)cc21)N1CCN(c2ccc(Cl)cc2)CC1,-20.1%,/,10.0%,/,-2.7%
COc1cc(CNC(C)(C)CO)cc(Br)c1OCc1ccccc1,4.4%,4.9%,3.1%,1.6,-1.7%
COc1ccc(NS(=O)(=O)c2ccc(N3CCCC3)c(NC(=S)Nc3cccc(S(=O)(=O)N(C)C)c3)c2)cc1,?,3.98µM*,?,0.4,25.1µM*
O=[N+]([O-])c1ccc(N/N=C\c2cccn2-c2ccccc2)nc1,15.8µM*[quencher],?,15.7%,1.5,7.08µM*
CCOC(=O)N1CCN(C2=Nc3cccc4cccc2c34)CC1,-9.8%,-25.1%,-2.2%,-56.6*,?
Cc1ccc(-n2c(=O)[nH]c3c(C(N)=O)nc(-c4ccc(C)o4)nc32)cc1,-3.2%,44.7µM*,-5.2%,0.6,?
COc1ccc2c(C)c(CCC(=O)NCc3ccc(C)cc3)c(=O)oc2c1,-9.2%,/,-2.1%,/,-5.9%
CCOc1ccc(C(=O)N/N=C(/C)C2C(=O)c3ccccc3C2=O)cc1,-19.5%,7.5%,1.5%,-0.4,1.78µM*
O=C(O)c1ccc(NS(=O)(=O)c2ccsc2C(=O)O)c(O)c1,-6.9%,?,-1.9%,2.0,-12.5%
O=C(/C(=N\Nc1ccc(Br)cc1)Sc1nnnn1-c1ccccc1)c1ccccc1,?,5.1%,1.7%,11.4,-19.3%
OC[C@@H]1[C@@H](c2ccc(F)cc2)C(c2cccc(Cl)c2)=NN1c1ccccc1,39.8µM*[quencher],41.5%,4.0%[81.3 µM],-3.2,?
SMILES,Tau fluor cs,Sfp inh,Tau fibril FP,FBPA coupling cs,Tau ThT inhib
COc1cccc(C2SCC(=O)N2c2ccc(Cl)cc2)c1OC (stereo not drawn),0.5%,-0.8%,?,1.8,1.0%
CC(Oc1ccccc1F)C(=O)NCC1(N2CCOCC2)CCCCC1 (stereo not drawn),-6.4%,/,-2.7%,/,-1.6%
CCc1ccccc1Nc1nn2c(=O)c3ccc(C(=O)NC4CCCCC4)cc3nc2s1,-14.6%,/,-13.8%,/,2.6%
Cc1ccc2c(c1)c1c(n2C)-c2[nH]ncc2CC1,17.8µM*[quencher],11.5%,5.2%,-0.4,?
O=C1CC(c2ccc3c(c2)OCO3)c2ccc(O)cc2O1 (stereo not drawn),-5.9%[81.3 µM],15.8%,5.4%[81.3 µM],-0.2,-5.3%[81.4 µM]
Cc1ccccc1C(=O)NC1(C(F)(F)F)N=C(c2ccccc2)N(C2CCCCC2)C1=O (stereo not drawn),-16.3%,/,-5.1%,/,-11.5%
CN(C)c1ccc(/C=N/NC(=O)COc2ccccc2)cc1,-16.6%,3.3%,-0.6%,1.2,?
O=C(Nc1nc2ccc(F)cc2s1)c1nc(S(=O)(=O)Cc2ccccc2)ncc1Cl,-29.6%,/,-13.3%,/,7.08µM*
CCc1cccc(NC(=O)c2ccc(CNS(=O)(=O)c3ccc4c(c3)C(C)(C)C(=O)N4C)cc2)c1,?,/,-1.2%,/,-5.1%
Oc1ccc(-c2nc(=S)[nH][nH]2)cc1,5.9%,?,0.0%,-1.2,7.7%
CC(C)NC(=O)N1CCN(S(=O)(=O)c2ccc3c(ccn3C)c2)CC1,0.8%,/,-3.0%,/,1.8%
N#Cc1c(Nc2ccccc2C(F)(F)F)s[nH]c1=O,-16.7%,3.55µM*,28.2µM*,-0.7,15.8µM*
O=c1c2sc3ccccc3c2n(Cc2cccc(Cl)c2)c(=O)n1Cc1ccccc1,-10.9%,/,?,/,4.4%
O=C(Cc1cc(=O)[nH][nH]1)N/N=C/c1c(Cl)cccc1Cl,?,50.1µM*,-9.3%,0.8,?
COc1ccc(/C(O)=C2/C(=O)C(=O)N(CCN3CCOCC3)C2c2ccccn2)cc1 (stereo not drawn),-10.4%,50.1µM*,-10.6%,-23.4,?
NS(=O)(=O)c1ccc(NC(=S)N2CCN(S(=O)(=O)c3ccc(F)cc3)CC2)cc1,3.6%,-19.9%,-1.0%,0.1,8.5%
COc1ccc(N2CN=C3SCC(=O)N3C2)cc1,-1.5%,12.0%,-1.1%,0.1,-15.1%
Cc1ccc2nc(SCC(=O)Nc3ccc(F)c([N+](=O)[O-])c3)[nH]c2c1,28.2µM*[quencher],-5.7%,-9.3%,-0.2,?
COc1cccc(C2C3=C(Nc4[nH]n(-c5ccccc5)c(=O)c42)c2ccccc2C3=O)c1 (stereo not drawn),?,-21.3%,-0.3%,-4.9,5.01µM*
COc1cc2c(cc1OC)C(c1ccc(N(C)C)cc1)NCC2 (stereo not drawn),/,-9.1%,/,0.5,/
Cc1ccc(S(=O)(=O)N2CN(Cc3ccco3)c3nc4ccccc4nc32)cc1C,-19.6%,39.8µM*,-11.1%,5.7,-13.7%
